The values below come from PubChem BioAssay (NCATS).

Results filed as inconclusive are left out. Calls of active or inactive are those of the source. Calls follow the shape of the dose curve; as a rule, active = well fitted inhibition curve with a large enough effect; inconclusive = small, poorly fitted or top-dose-only effect; inactive = no such curve, though single readings can be large or run the other way.
Potency is read from the fitted curve at half-maximal effect.

The nature of one assay: BET inhibitor-based combinations targeting novel dependencies in MECOM-rearranged (r) AML: MV-4-11 cell line (AID 2202233). Also: nearly all actives have a fitted effect of over 45% in size.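 As to viability, % of control: plate controls were DMSO for no effect and blank wells for full effect.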 As to conditions: MV-4-11 AML viability, CellTiter-Glo luminescence, 48 h; series mostly up to 46 µM; viability, % of control: at the top concentration. In short, it runs like this: (§1)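 Activity is given as area under the curve and as Z-AUC, mean-centred within each cell line. It comes from 11-point dose curves normalized to DMSO and empty wells. CellTiter-Glo luminescence was read after 48 hr drug exposure of 500 cells/well.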
On to `COC(c1ccccc1)(c1ccccc1)[C@H](Oc1nc(C)cc(C)n1)C(=O)O`, for which the “viability, % of control” value was 111% (inactive).

Regarding `c1ccc2c(-c3cnn4cc(-c5ccc(N6CCNCC6)cc5)cnc34)ccnc2c1`, the Potency was 0.934 µM (active).

Take `CCN(CC)CCCCNc1ncc2cc(-c3cc(OC)cc(OC)c3)c(NC(=O)NC(C)(C)C)nc2n1`: the Potency was 11.8 µM (active).

Consider `COc1cc(C(=O)NC2CCN(C)CC2)ccc1Nc1ncc2c(n1)N(C1CCCC1)CCC(=O)N2C(C)C`, for which the Potency is 6.61 µM (active).

`CC(C)(C)c1cc(C(C)(C)C)c(NC(=O)c2c[nH]c3ccccc3c2=O)cc1O`: the Potency was 23.5 µM (active).

The next assay in a line: BET inhibitor-based combinations targeting novel dependencies in MECOM-rearranged (r) AML: HNT-34 cell line (AID 2202234). Also: nearly all actives have a fitted effect of over 35% in size.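 As to viability (% of control): plate controls were vehicle wells for no effect and cell-free wells for full effect.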 The conditions noted are these: HNT-34 AML viability, CellTiter-Glo luminescence, 48 h; series mostly up to 46 µM; viability (% of control): at the top concentration. The method in brief: as §1
In the case of `CCCOc1ccc(C(=O)OCCN(CC)CC)cc1N`, the “viability (% of control)” value is 90.5% (inactive).

With `Oc1c(Cl)cc(Cl)c2cccnc12`, the Potency was 4.17 µM (active).

`NC(N)=NC(N)=NCCc1ccccc1`: the “viability (% of control)” value is 96.7% (inactive).

As for `Cc1ccc(NC(=O)c2ccc(CN3CCN(C)CC3)cc2)cc1Nc1nc(-c2cccnc2)cs1`, the Potency was 5.25 µM (active).

For `CC(=O)O[C@H]1C[C@@H]2CC[C@@H]3[C@H](CC[C@@]4(C)[C@H]3C[C@H]([N+]3(C)CCCCC3)[C@@H]4OC(C)=O)[C@@]2(C)C[C@@H]1N1CCCCC1`, the “viability (% of control)” value is 99.5% (inactive).

Take `C[C@@H](CN1CC(=O)NC(=O)C1)N1CC(=O)NC(=O)C1`: the “viability (% of control)” value is 78.8% (inactive).

For `O=c1ccn([C@@H]2O[C@H](CO)[C@H](O)[C@@H]2F)c(=O)[nH]1`, the “viability (% of control)” value was 106% (inactive).

Turning to `OC[C@@H](O)[C@@H](O)[C@H](O)[C@@H](O)CO`, the “viability (% of control)” value is 96.9% (inactive).

`CC1(C)CCC2=C(O1)c1ccccc1C(=O)C2=O`: the Potency is 16.6 µM (active).

For the compound `CC(C)(Sc1cc(C(C)(C)C)c(O)c(C(C)(C)C)c1)Sc1cc(C(C)(C)C)c(O)c(C(C)(C)C)c1`, the “viability (% of control)” value is 90.3% (inactive).

In the case of `Cn1c(Nc2ccc(C(F)(F)F)cc2)nc2cc(Oc3ccnc(-c4ncc(C(F)(F)F)[nH]4)c3)ccc21`, the Potency is 0.332 µM (active).

In the case of `CN(C)CCc1c[nH]c2ccc(CS(=O)(=O)N3CCCC3)cc12`, the “viability (% of control)” value was 101% (inactive).

With `Cc1coc2c1C(=O)C(=O)c1c-2ccc2c1CCCC2(C)C`, the Potency was 18.6 µM (active).

For the compound `CC(Cc1ccc(O)c(O)c1)(NN)C(=O)O` (centres undefined), the “viability (% of control)” value is 60.7% (inactive).

For `Clc1ccc(C(Cn2ccnc2)OCc2ccc(Sc3ccccc3)cc2)c(Cl)c1` (centres undefined), the Potency is 20.9 µM (active).

As to `O=C(/C=C\n1cnc(-c2cc(C(F)(F)F)cc(C(F)(F)F)c2)n1)NNc1cnccn1`, the Potency was 0.934 µM (active).

As for `Nc1nc(Cl)nc2c1ncn2[C@H]1C[C@H](O)[C@@H](CO)O1`, the Potency is 0.0742 µM (active).

On to `CCOC(=O)c1c(C)n(C)c2ccc(O)cc12`, for which the “viability (% of control)” value is 97% (inactive).

For the compound `N[C@@H](CC(=O)N1CCn2c(nnc2C(F)(F)F)C1)Cc1cc(F)c(F)cc1F`, the “viability (% of control)” value is 101% (inactive).

As to `c1ccc2c(-c3cnn4cc(-c5ccc(N6CCNCC6)cc5)cnc34)ccnc2c1`, the Potency was 4.68 µM (active).

As to `CCn1cc(C(=O)O)c(=O)c2cc(F)c(N3CCN(C)CC3)cc21`, the “viability (% of control)” value was 96.4% (inactive).

Regarding `CCCCC(CC)COC(=O)C(C#N)=C(c1ccccc1)c1ccccc1` (centres undefined), the “viability (% of control)” value is 103% (inactive).

In the case of `CCN(CC)CCCCNc1ncc2cc(-c3cc(OC)cc(OC)c3)c(NC(=O)NC(C)(C)C)nc2n1`, the Potency is 8.33 µM (active).

As for `COc1cc(C(=O)NC2CCN(C)CC2)ccc1Nc1ncc2c(n1)N(C1CCCC1)CCC(=O)N2C(C)C`, the Potency is 16.6 µM (active).
